# From article PMC7862700, “An all-to-all approach to the identification of sequence-specific readers for epigenetic DNA modifications on cytosine”
# Assays:
# Experiment in all cases: DAPPL (digital affinity profiling via proximity ligation, sequencing); 10 mM Tris-HCl pH 7.5, 50 mM NaCl, 1 mM DTT, 4% glycerol, room temperature, 30 min; GST-TFs on glutathione beads, 16-mer random dsDNA library, 0.1% formaldehyde crosslink after washing; high values mean tight binding
# Details in all cases: protein: recombinant; tags: N-terminal GST; dsDNA, one strand shown
# FLI1 = molecular target: T1, FLI1 (Homo sapiens, UniProt Q01543 1-452)
# T1 sequence: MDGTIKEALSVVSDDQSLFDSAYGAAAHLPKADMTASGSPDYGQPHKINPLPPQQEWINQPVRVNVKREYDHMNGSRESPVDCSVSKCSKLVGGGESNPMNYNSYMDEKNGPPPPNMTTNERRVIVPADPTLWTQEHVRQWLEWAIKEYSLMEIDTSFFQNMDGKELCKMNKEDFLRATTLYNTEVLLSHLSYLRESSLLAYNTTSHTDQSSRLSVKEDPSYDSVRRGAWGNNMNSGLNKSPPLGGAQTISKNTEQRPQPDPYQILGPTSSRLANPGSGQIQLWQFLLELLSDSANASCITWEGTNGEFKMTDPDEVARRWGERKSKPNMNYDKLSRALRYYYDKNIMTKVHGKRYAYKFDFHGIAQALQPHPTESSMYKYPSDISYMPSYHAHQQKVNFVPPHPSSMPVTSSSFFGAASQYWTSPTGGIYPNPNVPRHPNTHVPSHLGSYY
# Outline: (§1)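 Pools were built from human transcription factors expressed in yeast as GST fusions, captured on glutathione beads and DNA-barcoded, along with a tag-only sample. Incubation with 200 nmole of a 16-mer random double-stranded DNA library lasted 30 min at room temperature in Tris/NaCl/DTT/glycerol buffer, and was followed by washing, 0.1% formaldehyde crosslinking, proximity ligation, PCR amplification and Illumina NextSeq500 sequencing. Binding signal is the quotient of each hexamer's read frequency for a factor and its frequency for the tag-only sample.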
# ELK1 = molecular target: T2, ELK1 (Homo sapiens, UniProt P19419 1-428)
# T2 sequence: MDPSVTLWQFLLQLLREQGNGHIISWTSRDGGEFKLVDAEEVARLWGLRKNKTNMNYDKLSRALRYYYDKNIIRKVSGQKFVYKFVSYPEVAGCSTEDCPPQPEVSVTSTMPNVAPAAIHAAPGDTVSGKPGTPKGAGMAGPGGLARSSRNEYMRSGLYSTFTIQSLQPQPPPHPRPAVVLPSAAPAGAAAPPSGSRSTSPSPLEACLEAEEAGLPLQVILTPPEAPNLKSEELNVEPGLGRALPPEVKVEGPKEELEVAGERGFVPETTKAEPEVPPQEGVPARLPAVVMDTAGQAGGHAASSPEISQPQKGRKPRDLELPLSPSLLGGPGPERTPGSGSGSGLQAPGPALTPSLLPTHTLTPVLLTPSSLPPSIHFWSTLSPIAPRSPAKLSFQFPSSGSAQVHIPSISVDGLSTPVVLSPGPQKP
# Outline: as §1
# GABPA = molecular target: T3, GABPA (Homo sapiens, UniProt Q06546 1-454)
# T3 sequence: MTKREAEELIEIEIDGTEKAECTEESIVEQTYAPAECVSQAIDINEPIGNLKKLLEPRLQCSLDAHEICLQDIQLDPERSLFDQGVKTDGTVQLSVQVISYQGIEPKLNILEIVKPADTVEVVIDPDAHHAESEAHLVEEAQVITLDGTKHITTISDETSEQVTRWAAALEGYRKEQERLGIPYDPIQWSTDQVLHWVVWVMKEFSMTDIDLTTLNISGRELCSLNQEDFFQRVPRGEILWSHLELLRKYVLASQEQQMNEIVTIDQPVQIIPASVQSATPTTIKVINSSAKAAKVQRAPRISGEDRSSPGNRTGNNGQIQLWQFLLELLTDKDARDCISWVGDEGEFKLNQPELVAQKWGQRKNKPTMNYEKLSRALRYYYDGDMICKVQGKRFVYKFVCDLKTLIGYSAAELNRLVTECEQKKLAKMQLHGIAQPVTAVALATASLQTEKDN
# Outline: as §1
# ERG = molecular target: T4, ERG (Homo sapiens, UniProt P11308 1-479)
# T4 sequence: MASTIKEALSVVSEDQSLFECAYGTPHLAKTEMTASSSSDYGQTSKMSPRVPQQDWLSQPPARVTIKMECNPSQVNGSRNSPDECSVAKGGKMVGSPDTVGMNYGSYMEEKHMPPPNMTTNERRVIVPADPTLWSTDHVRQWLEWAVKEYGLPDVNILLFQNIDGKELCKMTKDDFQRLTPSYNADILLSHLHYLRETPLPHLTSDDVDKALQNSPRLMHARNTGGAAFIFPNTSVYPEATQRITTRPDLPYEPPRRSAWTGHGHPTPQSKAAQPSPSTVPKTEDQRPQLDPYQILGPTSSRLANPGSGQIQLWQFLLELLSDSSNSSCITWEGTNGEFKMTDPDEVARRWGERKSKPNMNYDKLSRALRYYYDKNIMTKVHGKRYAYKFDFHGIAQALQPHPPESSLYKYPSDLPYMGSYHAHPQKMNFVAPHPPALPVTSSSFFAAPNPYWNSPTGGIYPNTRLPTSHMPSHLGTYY
# Outline: as §1
# ELF1 = ELF1 (Homo sapiens, UniProt P32519 1-619)
# Chain of ELF1 (P32519 whole entry): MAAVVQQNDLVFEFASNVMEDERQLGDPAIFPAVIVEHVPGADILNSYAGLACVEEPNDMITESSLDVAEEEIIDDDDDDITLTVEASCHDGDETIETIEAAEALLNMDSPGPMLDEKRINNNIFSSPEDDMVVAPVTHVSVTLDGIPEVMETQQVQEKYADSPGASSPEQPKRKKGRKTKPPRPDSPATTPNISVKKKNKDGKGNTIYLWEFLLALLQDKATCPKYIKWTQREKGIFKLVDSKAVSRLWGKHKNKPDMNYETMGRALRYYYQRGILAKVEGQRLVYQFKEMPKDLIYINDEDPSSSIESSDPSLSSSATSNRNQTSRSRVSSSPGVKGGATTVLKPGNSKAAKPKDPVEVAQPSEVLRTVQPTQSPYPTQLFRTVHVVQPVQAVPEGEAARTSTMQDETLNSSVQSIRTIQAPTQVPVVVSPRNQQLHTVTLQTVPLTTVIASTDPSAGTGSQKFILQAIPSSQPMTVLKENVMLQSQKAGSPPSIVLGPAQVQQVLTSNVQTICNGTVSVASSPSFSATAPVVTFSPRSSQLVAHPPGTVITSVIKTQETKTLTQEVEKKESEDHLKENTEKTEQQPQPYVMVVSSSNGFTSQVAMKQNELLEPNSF
# Outline: as §1
# EHF = molecular target: T5, EHF (Homo sapiens, UniProt Q9NZC4 1-300)
# T5 sequence: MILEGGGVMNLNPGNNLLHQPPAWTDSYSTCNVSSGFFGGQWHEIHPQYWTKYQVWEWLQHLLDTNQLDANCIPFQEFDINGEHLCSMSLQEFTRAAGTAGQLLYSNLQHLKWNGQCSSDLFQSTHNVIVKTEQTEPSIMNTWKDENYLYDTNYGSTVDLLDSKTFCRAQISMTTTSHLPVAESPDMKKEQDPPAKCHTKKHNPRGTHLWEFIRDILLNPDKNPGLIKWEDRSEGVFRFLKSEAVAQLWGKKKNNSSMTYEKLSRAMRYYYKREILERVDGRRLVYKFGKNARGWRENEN
# Outline: as §1
# SPI1 = SPI1 (Homo sapiens, UniProt P17947 1-270)
# Outline: as §1
# SPIB = SPIB (Homo sapiens, UniProt Q01892 1-262)
# Chain of SPIB (Q01892 whole entry): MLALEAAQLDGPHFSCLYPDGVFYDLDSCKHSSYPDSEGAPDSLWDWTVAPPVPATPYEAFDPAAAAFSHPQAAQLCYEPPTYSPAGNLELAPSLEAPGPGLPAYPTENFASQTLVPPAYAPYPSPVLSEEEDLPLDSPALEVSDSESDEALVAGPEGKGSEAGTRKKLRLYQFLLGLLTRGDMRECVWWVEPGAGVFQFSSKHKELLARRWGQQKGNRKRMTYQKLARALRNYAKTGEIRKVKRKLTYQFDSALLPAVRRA
# Outline: as §1
# ELK3 = molecular target: T6, ELK3 (Homo sapiens, UniProt P41970 1-407)
# T6 sequence: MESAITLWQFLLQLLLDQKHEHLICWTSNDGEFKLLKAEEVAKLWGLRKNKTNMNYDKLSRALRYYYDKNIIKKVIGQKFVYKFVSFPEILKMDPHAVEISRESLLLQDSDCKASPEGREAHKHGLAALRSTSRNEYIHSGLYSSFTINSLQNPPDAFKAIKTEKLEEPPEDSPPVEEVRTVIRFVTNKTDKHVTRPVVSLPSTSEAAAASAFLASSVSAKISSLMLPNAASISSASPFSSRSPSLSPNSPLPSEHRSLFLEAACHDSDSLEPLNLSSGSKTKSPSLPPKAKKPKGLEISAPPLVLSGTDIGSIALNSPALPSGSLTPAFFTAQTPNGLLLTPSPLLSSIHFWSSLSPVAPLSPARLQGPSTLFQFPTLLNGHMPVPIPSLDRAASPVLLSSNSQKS
# Outline: as §1
sequence,measurement,setting,value
TATGGT,binding signal,FLI1,"1.38 fold enrichment (6-mer frequency, TF over GST control)"
same,binding signal,ELK1,"1.3 fold enrichment (6-mer frequency, TF over GST control)"
same,binding signal,GABPA,"1.32 fold enrichment (6-mer frequency, TF over GST control)"
same,binding signal,ERG,"1.22 fold enrichment (6-mer frequency, TF over GST control)"
same,binding signal,ELF1,"1.37 fold enrichment (6-mer frequency, TF over GST control)"
same,binding signal,EHF,"1.39 fold enrichment (6-mer frequency, TF over GST control)"
same,binding signal,SPI1,"1.28 fold enrichment (6-mer frequency, TF over GST control)"
same,binding signal,SPIB,"1.3 fold enrichment (6-mer frequency, TF over GST control)"
same,binding signal,ELK3,"1.17 fold enrichment (6-mer frequency, TF over GST control)"
